Measurements taken from the supplement of paper PMC10127200.

Each molecule was assayed on 786-O (assay: Euclidean distance of Cell Painting phenotypic profile (signed KS, 77 features) to DMSO centroid (dimensionless distance); 5 or 10 uM (library dependent); higher = stronger phenotypic change vs DMSO (phenoactivity)). Conditions: 48 h.
Procedure, shortened: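 At 10 or 5 uM, as set by the library, and 0.1% DMSO final, compounds were applied for 48 h to five cancer lines and one healthy fibroblast line. Stained cells were imaged confocally at 20X in 9 fields per well, and Harmony extracted 77 features scored as signed Kolmogorov-Smirnov statistics against vehicle wells on the same plate. Profiles underwent plate-position correction, correlation weighting and replicate averaging at the top dose. Phenoactivity is the Euclidean distance from each such profile to the median vehicle profile.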

| Compound | Euclidean distance |
| --- | --- |
| CC(C)CC(=O)Nc1n[nH]c2c1CN(C(=O)C1CCN(C)CC1)C2(C)C | 3.52 |
| COc1ccc(CNCc2cccc3ccccc23)cc1 | 1.72 |
| CCN(CC)CCCC(C)Nc1ccnc2cc(Cl)ccc12 (centres undefined) [Chloroquine Phosphate] | 3.74 |
| COc1ccc(-c2oc3c(CC=C(C)C)c(O[C@@H]4O[C@H](CO)[C@@H](O)[C@H](O)[C@H]4O)cc(O)c3c(=O)c2O[C@@H]2O[C@@H](C)[C@H](O)[C@@H](O)[C@H]2O)cc1 [Icariin] | 0.632 |
| COc1cc(C(=O)NC2CCCNC2)cc(OC)c1OC (centres undefined) [Troxipide] | 1.15 |
| CO[C@H]1CC[C@H](N2C(=O)CNc3ncc(-c4ccc(C(C)(C)O)nc4)nc32)CC1 | 3.2 |
| O=C(O)c1cc(-c2ccc(F)cc2F)ccc1O [Diflunisal] | 1.47 |
| Cc1ccc(-n2sc(=O)n(Cc3ccc(F)cc3)c2=O)cc1 | 1.53 |
| COc1cc2ncnc(Nc3cccc(Cl)c3F)c2cc1OC(=O)N1CCN(C)C[C@H]1C | 1.15 |
| COc1ccc(CNC(=O)Nc2ncc([N+](=O)[O-])s2)cc1 | 0.769 |
| CC1Oc2cc(cnc2N)-c2c(nn(C)c2C#N)CN(C)C(=O)c2ccc(F)cc21 (centres undefined) | 0.876 |
| CC(C)C[C@H](NC(=O)[C@H](Cc1ccccc1)NC(=O)c1cnccn1)B(O)O [Bortezomib] | 5.28 |
| CN(C)CCOC(c1ccccc1)c1ccccc1.Cn1c(=O)c2[nH]c(Cl)nc2n(C)c1=O [Dimenhydrinate] | 0.947 |
| O=C(Nc1ccc(S(=O)(=O)Nc2ccccc2Cl)c(Cl)c1)c1ccccn1 | 0.876 |
